Source: the supplement of paper PMC11732987, “Enantioselective OTUD7B fragment discovery through chemoproteomics screening and high-throughput optimisation” (Communications Chemistry, 2025)

Experiments:
Test in all cases: log2 ratio of Biotin-Ahx-Ub-VS probe labelling (fragment/DMSO); higher = less target engagement (more negative = stronger competition), active = hit call of the paper (q ≤ 0.05, log2 ratio ≤ -1)
Settings in all cases: compound concentration: 200 uM; treatment time: 3 h
USP42 = molecular target: T1, USP42 (UniProt Q9H9J4)
T1 sequence (whole entry): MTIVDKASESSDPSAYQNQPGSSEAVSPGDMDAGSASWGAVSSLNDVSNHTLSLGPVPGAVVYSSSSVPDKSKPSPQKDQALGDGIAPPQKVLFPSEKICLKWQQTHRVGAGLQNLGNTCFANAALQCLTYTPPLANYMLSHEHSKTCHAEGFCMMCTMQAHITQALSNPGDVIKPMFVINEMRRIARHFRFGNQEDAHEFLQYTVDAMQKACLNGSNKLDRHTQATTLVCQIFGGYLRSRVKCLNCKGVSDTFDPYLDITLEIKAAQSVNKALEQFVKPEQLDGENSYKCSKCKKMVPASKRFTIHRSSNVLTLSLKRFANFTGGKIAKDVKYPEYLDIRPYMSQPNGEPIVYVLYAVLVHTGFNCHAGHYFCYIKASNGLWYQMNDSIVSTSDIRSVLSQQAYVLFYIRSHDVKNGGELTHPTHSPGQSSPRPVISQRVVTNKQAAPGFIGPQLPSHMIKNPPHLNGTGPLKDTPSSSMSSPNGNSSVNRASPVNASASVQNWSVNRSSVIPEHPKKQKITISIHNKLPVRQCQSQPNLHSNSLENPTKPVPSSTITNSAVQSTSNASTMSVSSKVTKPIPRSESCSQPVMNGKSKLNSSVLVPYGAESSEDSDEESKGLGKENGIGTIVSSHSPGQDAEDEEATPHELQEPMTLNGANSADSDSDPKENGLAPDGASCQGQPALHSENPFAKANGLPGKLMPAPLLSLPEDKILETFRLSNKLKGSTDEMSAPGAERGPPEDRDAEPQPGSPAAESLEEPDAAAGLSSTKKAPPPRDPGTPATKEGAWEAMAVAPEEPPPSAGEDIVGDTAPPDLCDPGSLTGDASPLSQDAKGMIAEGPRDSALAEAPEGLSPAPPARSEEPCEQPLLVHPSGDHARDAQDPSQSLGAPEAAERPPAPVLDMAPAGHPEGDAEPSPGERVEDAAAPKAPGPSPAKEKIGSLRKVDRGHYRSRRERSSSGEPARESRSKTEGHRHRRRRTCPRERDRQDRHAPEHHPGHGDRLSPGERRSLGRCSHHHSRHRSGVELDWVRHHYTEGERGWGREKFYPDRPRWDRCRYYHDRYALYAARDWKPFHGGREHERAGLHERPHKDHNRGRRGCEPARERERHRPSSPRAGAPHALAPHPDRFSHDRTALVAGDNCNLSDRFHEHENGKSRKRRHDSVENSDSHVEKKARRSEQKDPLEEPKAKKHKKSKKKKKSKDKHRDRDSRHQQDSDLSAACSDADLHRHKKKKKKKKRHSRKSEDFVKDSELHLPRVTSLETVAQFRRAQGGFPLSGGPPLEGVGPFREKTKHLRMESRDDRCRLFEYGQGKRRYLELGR
In short: (§1)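 Average log2 ratios of fragment over vehicle were obtained by unpaired t-test from global-median-normalised Spectronaut label-free quantities. Proteins with ≥2 unique peptides were included. HEK293T lysate (495 µg per sample) was treated in triplicate with fragment at 200 µM or vehicle for 3 h, then with Biotin-Ahx-Ub-VS at 0.5 µM final for 1 h, and labelled DUBs were NeutrAvidin-enriched and run by diaPASEF LC-MS/MS.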

USP46 = USP46 (UniProt P62068)
Chain of USP46 (P62068 whole entry): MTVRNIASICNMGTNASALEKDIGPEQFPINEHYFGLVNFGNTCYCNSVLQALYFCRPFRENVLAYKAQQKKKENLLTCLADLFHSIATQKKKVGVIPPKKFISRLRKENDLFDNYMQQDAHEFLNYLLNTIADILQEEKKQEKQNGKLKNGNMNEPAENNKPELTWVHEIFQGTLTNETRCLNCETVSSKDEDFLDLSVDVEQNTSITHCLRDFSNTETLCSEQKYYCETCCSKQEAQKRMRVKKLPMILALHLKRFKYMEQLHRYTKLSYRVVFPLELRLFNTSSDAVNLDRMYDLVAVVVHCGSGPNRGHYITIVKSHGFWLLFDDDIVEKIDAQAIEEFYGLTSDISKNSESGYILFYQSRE
In short: as §1

USP47 = molecular target: T2, USP47 (UniProt Q96K76)
T2 sequence (whole entry): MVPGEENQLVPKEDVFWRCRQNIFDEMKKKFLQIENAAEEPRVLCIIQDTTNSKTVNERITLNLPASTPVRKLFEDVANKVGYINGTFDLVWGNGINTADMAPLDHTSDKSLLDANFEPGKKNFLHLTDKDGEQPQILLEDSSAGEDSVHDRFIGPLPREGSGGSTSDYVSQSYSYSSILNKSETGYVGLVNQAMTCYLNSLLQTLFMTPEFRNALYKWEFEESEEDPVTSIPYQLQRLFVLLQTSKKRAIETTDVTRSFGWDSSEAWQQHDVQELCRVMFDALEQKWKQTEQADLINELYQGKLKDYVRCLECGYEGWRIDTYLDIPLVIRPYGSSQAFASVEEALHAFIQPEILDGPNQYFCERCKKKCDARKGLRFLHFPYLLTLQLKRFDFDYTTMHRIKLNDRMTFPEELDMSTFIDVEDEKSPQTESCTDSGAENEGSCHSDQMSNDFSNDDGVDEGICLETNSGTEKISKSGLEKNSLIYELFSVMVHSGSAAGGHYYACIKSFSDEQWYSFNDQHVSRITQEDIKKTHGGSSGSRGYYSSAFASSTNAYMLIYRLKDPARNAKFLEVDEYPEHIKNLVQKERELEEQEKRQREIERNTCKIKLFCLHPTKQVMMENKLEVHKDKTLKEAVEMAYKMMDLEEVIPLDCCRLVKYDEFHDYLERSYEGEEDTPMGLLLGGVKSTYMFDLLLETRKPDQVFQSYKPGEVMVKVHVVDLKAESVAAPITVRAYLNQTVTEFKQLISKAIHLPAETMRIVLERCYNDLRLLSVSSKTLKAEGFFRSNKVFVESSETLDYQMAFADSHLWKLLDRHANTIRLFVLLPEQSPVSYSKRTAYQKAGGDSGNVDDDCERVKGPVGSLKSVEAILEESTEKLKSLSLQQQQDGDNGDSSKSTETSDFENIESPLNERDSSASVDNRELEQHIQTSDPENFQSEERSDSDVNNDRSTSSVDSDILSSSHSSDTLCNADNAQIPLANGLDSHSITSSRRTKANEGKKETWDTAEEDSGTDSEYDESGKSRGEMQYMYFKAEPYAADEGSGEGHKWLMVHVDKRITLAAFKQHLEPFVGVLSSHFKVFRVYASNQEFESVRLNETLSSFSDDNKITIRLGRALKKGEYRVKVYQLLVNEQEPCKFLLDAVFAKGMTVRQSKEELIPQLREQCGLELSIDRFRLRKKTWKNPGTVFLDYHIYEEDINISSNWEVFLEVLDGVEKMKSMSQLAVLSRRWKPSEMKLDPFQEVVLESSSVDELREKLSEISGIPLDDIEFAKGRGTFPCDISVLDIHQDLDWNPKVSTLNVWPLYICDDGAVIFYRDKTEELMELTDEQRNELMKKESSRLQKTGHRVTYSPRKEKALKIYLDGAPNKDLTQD
In short: as §1

USP48 = molecular target: T3, USP48 (UniProt Q86UV5)
T3 sequence (whole entry): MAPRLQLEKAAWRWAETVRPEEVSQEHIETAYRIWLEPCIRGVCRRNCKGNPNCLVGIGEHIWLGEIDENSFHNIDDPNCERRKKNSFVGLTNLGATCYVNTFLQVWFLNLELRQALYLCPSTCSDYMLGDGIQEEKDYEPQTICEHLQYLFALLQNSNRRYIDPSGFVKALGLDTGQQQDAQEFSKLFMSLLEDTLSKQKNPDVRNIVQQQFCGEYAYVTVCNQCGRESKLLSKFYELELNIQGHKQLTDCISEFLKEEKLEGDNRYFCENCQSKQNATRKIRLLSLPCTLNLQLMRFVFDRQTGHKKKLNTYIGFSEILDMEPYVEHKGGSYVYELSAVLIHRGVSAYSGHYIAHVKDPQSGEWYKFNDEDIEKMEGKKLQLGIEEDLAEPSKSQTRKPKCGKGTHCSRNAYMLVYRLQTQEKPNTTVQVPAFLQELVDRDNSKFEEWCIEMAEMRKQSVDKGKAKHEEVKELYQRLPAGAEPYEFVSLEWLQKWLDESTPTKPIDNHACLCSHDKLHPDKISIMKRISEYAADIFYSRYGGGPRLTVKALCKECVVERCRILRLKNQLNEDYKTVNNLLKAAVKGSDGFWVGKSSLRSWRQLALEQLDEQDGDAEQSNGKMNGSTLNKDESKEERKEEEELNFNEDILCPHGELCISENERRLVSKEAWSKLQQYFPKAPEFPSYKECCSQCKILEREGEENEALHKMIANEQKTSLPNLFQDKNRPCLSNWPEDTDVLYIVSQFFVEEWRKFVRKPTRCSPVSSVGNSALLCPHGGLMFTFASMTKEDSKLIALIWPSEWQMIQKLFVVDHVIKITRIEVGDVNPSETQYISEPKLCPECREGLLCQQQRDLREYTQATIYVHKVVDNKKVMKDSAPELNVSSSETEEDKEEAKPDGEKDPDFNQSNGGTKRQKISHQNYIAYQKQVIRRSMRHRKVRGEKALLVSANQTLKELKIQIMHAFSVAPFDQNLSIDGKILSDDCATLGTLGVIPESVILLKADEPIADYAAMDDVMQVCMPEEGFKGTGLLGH
In short: as §1

USP5 = molecular target: T4, USP5 (UniProt P45974)
T4 sequence (whole entry): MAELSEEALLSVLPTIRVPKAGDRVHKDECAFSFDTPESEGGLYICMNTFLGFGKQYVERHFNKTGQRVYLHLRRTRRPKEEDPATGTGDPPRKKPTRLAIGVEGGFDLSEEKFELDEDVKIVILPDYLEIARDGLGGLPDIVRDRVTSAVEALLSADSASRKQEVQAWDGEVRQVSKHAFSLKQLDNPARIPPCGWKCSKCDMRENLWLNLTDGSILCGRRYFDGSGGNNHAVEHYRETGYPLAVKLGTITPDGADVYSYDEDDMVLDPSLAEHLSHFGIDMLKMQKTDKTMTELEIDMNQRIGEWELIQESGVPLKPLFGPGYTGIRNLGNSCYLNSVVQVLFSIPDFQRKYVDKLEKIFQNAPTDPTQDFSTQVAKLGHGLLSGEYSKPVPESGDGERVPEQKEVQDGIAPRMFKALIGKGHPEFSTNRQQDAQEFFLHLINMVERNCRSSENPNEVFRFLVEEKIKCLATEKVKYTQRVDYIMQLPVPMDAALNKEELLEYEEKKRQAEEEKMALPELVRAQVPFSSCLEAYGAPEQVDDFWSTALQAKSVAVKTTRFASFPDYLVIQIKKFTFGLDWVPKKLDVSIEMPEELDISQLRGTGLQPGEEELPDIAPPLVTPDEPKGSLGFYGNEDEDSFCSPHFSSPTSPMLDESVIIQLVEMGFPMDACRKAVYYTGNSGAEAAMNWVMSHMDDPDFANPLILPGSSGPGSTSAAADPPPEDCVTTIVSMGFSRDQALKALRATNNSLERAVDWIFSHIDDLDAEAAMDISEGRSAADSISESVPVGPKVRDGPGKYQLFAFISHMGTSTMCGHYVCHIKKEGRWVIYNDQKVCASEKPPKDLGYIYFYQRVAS
In short: as §1

USP54 = USP54 (UniProt Q70EL1)
Chain of USP54 (Q70EL1 whole entry): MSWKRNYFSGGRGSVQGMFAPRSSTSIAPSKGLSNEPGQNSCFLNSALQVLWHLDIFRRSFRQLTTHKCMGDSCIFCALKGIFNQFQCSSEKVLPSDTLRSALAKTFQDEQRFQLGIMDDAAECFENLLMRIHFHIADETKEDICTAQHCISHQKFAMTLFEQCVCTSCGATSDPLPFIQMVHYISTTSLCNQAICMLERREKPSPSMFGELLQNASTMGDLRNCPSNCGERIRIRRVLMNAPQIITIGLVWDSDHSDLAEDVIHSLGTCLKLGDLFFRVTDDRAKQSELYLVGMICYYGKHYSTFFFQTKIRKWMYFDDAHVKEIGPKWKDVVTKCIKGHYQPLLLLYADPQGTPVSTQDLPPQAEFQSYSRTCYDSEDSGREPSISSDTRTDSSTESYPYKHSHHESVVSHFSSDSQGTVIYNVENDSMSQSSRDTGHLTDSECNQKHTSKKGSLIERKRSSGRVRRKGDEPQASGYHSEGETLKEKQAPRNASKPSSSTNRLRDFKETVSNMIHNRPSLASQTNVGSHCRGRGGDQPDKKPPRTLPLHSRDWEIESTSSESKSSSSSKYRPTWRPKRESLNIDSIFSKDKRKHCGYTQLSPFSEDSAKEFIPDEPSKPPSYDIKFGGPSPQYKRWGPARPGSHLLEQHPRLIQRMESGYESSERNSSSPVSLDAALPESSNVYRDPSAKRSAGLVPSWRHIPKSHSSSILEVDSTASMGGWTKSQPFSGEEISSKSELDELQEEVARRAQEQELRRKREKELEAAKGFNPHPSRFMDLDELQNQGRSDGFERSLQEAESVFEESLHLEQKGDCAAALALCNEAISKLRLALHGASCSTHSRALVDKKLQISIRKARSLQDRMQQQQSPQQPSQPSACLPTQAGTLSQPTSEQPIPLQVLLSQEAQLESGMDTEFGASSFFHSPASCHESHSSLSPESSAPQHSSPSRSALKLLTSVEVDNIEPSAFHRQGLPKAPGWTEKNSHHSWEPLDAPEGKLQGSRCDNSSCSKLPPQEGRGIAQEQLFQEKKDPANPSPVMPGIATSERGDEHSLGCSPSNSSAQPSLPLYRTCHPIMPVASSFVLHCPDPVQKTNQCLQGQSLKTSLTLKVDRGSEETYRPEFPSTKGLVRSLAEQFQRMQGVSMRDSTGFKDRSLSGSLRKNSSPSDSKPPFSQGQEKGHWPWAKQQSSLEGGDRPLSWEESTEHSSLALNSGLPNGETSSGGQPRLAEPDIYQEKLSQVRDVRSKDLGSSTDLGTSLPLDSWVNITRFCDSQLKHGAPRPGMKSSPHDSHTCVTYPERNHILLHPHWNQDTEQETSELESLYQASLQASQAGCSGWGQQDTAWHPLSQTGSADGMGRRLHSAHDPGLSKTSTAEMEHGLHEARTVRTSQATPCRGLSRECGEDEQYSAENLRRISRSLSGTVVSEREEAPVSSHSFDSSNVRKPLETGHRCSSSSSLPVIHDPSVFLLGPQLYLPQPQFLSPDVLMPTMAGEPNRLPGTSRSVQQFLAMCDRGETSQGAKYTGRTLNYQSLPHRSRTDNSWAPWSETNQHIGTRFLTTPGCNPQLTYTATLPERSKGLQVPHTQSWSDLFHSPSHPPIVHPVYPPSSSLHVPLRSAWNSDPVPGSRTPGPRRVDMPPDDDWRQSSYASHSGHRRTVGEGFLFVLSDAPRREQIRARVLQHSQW
In short: as §1

USP7 = USP7 (UniProt Q93009)
Chain of USP7 (Q93009 whole entry, looked up): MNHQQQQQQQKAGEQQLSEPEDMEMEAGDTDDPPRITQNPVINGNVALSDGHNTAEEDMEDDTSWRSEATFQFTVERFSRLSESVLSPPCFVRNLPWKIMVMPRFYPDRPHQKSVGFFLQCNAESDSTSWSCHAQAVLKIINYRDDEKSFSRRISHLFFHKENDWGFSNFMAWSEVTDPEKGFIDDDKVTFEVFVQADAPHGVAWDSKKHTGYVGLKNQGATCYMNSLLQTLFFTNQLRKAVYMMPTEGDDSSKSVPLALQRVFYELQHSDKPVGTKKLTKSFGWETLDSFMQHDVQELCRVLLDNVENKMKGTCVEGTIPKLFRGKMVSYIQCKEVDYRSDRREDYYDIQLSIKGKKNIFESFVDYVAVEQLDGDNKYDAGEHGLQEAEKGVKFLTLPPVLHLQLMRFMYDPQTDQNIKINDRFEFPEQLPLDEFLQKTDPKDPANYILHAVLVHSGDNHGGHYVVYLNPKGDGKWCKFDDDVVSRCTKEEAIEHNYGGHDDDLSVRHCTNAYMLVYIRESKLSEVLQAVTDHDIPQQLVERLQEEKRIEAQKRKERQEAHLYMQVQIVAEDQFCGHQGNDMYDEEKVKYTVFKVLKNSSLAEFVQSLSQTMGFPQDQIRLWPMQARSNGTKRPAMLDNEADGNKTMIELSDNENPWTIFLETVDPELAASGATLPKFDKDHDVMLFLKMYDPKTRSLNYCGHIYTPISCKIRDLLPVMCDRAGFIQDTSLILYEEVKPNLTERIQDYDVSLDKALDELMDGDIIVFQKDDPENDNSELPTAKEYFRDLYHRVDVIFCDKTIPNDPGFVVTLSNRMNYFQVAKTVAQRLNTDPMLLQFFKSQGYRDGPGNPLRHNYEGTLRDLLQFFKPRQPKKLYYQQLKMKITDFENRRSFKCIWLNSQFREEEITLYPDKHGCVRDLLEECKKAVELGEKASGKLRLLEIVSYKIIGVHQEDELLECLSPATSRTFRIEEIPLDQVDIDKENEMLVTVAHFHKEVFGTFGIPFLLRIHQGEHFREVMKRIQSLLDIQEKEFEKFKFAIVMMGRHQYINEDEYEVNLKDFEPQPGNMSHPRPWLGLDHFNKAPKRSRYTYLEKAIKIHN
In short: as §1

USP8 = molecular target: T5, USP8 (UniProt P40818)
T5 sequence (whole entry): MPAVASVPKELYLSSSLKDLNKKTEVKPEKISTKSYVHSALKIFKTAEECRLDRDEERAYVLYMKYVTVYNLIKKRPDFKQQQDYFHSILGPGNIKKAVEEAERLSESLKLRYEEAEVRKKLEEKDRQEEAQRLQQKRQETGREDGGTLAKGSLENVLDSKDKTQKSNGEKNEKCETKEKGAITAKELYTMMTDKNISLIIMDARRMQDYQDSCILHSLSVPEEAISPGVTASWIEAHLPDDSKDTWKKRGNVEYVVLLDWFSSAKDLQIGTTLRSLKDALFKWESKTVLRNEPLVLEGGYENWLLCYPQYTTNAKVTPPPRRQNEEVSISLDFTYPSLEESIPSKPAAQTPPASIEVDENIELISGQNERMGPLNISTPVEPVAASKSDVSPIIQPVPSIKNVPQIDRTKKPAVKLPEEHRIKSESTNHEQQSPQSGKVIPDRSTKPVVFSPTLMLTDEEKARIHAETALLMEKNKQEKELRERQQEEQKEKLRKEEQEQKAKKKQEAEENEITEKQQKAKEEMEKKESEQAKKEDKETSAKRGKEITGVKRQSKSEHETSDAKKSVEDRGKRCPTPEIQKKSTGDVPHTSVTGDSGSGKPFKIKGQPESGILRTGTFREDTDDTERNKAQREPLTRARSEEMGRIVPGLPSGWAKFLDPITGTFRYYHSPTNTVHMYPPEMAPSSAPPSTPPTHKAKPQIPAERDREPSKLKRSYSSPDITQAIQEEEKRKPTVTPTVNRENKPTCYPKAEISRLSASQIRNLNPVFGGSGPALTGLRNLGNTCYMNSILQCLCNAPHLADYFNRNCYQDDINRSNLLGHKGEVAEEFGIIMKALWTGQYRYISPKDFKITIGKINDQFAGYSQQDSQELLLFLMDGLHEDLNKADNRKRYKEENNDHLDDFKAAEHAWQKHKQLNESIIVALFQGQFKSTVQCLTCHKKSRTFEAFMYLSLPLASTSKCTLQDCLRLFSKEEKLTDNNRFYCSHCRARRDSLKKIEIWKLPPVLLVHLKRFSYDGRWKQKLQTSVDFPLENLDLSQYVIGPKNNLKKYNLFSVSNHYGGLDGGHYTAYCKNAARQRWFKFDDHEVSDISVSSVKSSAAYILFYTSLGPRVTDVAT
In short: as §1

USP9X = USP9X (UniProt Q93008)
In short: as §1

UniProt O00487 = molecular target: UniProt O00487
Chain of UniProt O00487 (O00487 whole entry): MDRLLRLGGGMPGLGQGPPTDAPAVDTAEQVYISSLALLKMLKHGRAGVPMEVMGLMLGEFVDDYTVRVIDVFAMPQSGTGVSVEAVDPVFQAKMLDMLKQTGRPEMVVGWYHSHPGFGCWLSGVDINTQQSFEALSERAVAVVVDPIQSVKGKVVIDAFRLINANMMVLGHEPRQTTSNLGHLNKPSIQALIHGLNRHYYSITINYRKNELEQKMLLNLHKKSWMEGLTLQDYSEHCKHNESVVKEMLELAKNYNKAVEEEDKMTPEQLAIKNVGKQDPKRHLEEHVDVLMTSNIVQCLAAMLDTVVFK
In short: as §1

Measured: log2 ratio of Biotin-Ahx-Ub-VS probe labelling

COc1cc(Cl)c(C)cc1NC(=O)CCl
inactive: USP42 -0.591 | USP46 -0.0884 | USP47 -0.965 | USP48 -0.36 | USP5 -0.267 | USP54 0.718 | USP7 -0.373 | USP8 -0.251 | USP9X -0.645 | UniProt O00487 -0.246
